Results as given in PubChem BioAssay (Tox21).
Results filed as inconclusive are left out. Activity calls are given as the source filed them. Unless noted, calls follow the shape of the full dose curve.

Columns and labels:
[1] = Nuclear factor erythroid 2-related factor 2/antioxidant responsive element (Nrf2/ARE) small molecule agonists: qHTS cell viability counter screen in human keratinocytes (AID 1919968; active = well fitted curve in the direction sought with a large enough effect in the repeat runs; an effect the other way counts as inactive or inconclusive; also: nearly all actives have a fitted effect of over 55% in size; also: potency is read from the fitted curve at half-maximal effect)
How it was run: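 Cytotoxicity was multiplexed with the Nrf2/ARE luciferase assay in the same wells. Stably transfected HaCaT keratinocytes were treated with test compounds for 23 h at 37 C. Cell viability was then measured by CellTiter-Fluor fluorescence.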

[2] = Nuclear factor erythroid 2-related factor 2/antioxidant responsive element (Nrf2/ARE) small molecule agonists: luciferase reporter gene qHTS assay in human keratinocytes (AID 1919969); also: nearly all actives have a fitted effect of over 35% in size; also: potency is read from the fitted curve at half-maximal effect
[3] = target: Gonadotropin-releasing hormone receptor (Homo sapiens) (UniProt P30968); assay: Human gonadotropin-releasing hormone receptor (GnRHR) small molecule agonists, calcium flux assay in GnRHR-HEK293 cells (AID 1920063); also: nearly all actives have a fitted effect of over 35% in size; also: potency is read from the fitted curve at half-maximal effect
How it was run: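 Agonist activity was measured as intracellular calcium flux in HEK293 cells engineered to stably express human GnRHR. After dye loading for 1 hour at 37 C, compounds in DMSO were added and fluorescence was followed for 3 minutes.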

[4] = target: KiSS-1 receptor (Homo sapiens) (UniProt Q969F8); assay: Human kisspeptin (KISS1R) small molecule agonists, calcium flux assay in KISS1R-HEK293 cells (AID 1920064; active = well fitted curve in the direction sought with a large enough effect in the repeat runs; an effect the other way counts as inactive or inconclusive)
How it was run: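 Agonist activity is monitored as intracellular calcium rise in engineered HEK293 cells carrying human KISS1R. Cells are dye-loaded for 1 h at 37 C before compound addition, and fluorescence is recorded for 3 min.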

[5] = p53 small molecule agonists, cell-based qHTS assay with human liver microsomes (AID 1963577)
How it was run: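 Compounds act here after metabolic activation: human liver microsomes and NADPH, both at 0.5 mg/mL final, were co-added to p53RE-bla cells. Incubation ran 16 h at 37 C, followed by LiveBLAzer detection.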

[6] = p53 small molecule agonists, cell-based qHTS assay with rat liver microsomes (AID 1963578)
How it was run: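 Read-out is beta-lactamase reporter fluorescence (LiveBLAzer, 2 h, room temperature, dark) in p53RE-bla cells treated 16 h at 37 C with compound, rat liver microsomes and NADPH, both 0.5 mg/mL final.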

[7] = p53 small molecule agonists, cell-based qHTS assay with rat liver microsomes: qHTS cell viability counter screen (AID 1963580); also: nearly all actives have a fitted effect of over 45% in size; also: potency is read from the fitted curve at half-maximal effect
How it was run: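 Cytotoxicity counter screen: intracellular ATP read by CellTiter-Glo luminescence in the p53 reporter wells. HCT-116 p53RE-bla cells were treated for 16 h at 37 C alongside rat liver microsomes and NADPH, each 0.5 mg/mL final.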

[8] = target: 5-hydroxytryptamine receptor 2A (Homo sapiens) (UniProt P28223); assay: 5-hydroxytryptamine receptor 2A (HTR2A) small molecule antagonists, cell-based qHTS assay (AID 1963586); also: nearly all actives have a fitted effect of over 45% in size
How it was run: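 CHO cells stably expressing human HTR2A were plated for 18 h at 37 C, then loaded with calcium dye for 1 h. Compounds were preincubated 5 min at room temperature before DOI (4 nM solution) was added. Kinetic fluorescence was read for 3 min.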

[9] = target: 5-hydroxytryptamine receptor 2A (Homo sapiens) (UniProt P28223); assay: 5-hydroxytryptamine receptor 2A (HTR2A) small molecule agonists, cell-based qHTS assay (AID 1963587); also: nearly all actives have a fitted effect of over 30% in size
How it was run: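 Kinetic calcium-flux fluorescence (2 min, 1 sec intervals) after compound addition in agonist mode. HTR2A-CHO cells were cultured 18 h, then dye-loaded 1 h at 37 C.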

[10] = target: Muscarinic acetylcholine receptor M1 (Homo sapiens) (UniProt P11229); assay: Cholinergic receptor muscarinic 1 (CHRM1) small molecule antagonists, cell-based qHTS assay (AID 1963588); also: nearly all actives have a fitted effect of over 40% in size; also: potency is read from the fitted curve at half-maximal effect
How it was run: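 Compounds were tested at 15 concentrations in three independent runs. Dye-loaded CHRM1-CHO cells were exposed 5 min at room temperature before stimulation by acetylcholine added at 50nM. Intracellular calcium was read kinetically on FDSS for 3 min.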

[11] = target: Muscarinic acetylcholine receptor M1 (Homo sapiens) (UniProt P11229); assay: Cholinergic receptor muscarinic 1 (CHRM1) small molecule agonists, cell-based qHTS assay (AID 1963589); also: nearly all actives have a fitted effect of over 35% in size
How it was run: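 Cells were plated and incubated 18 h at 37 C/5% CO2, loaded with calcium dye for 1 h at 37 C, then treated with compounds in DMSO. Fluorescence was recorded kinetically at 1 sec intervals.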

[12] = target: D(2) dopamine receptor (Homo sapiens) (UniProt P14416); assay: Dopamine D2 receptor (DRD2) small molecule antagonists, cell-based qHTS assay (AID 1963595; active = well fitted inhibition curve with a large enough effect in the signal ratio in the repeat runs, with a control signal flat; the % refers to the signal ratio; also: potency is read from the fitted curve at half-maximal effect)
How it was run: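 Antagonist mode in DRD2-HEK293 cells: after compound addition with 0.1 mM Ro20-1724, cells received quinpirole (12 nM) and NKH477 (200 nM) for 30 min at room temperature; HTRF cAMP read after 1 h detection.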

[13] = p53 small molecule agonists, cell-based qHTS assay with human liver microsomes: qHTS cell viability counter screen (AID 1963579); also: nearly all actives have a fitted effect of over 45% in size; also: potency is read from the fitted curve at half-maximal effect
How it was run: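 Cells carrying the p53 response-element beta-lactamase reporter are treated for 16 h at 37 C with test compounds in the presence of human liver microsomes and NADPH (both 0.5 mg/mL final); ATP-based CellTiter-Glo luminescence then reports viability.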

[14] = p53 small molecule agonists, cell-based qHTS assay: qHTS cell viability counter screen (AID 1963581); also: nearly all actives have a fitted effect of over 45% in size; also: potency is read from the fitted curve at half-maximal effect
How it was run: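 Viability was counter-screened in parallel with the p53 agonist reporter by measuring intracellular ATP luminescence in the same HCT-116 p53RE-bla wells after 16 h compound treatment at 37 C.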

[15] = cAMP Responsive Elements (CRE) small molecule agonists, cell-based qHTS assay (AID 1963590)
How it was run: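 Cells carrying a CRE-driven beta-lactamase reporter (HEK 293T) are seeded, incubated overnight (18 h), and treated with test compounds for 3 h at 37 C; reporter activity is then detected with a FRET substrate after 2 h at room temperature.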

[16] = cAMP Responsive Elements (CRE) small molecule antagonists, cell-based qHTS assay (AID 1963591; active = well fitted inhibition curve with a large enough effect in the signal ratio in the repeat runs, not every such curve was filed as active; the % refers to the signal ratio)
How it was run: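 Cells (CRE-bla HEK 293T, DMEM with 10% dialyzed FBS and 25 mM HEPES) are seeded and incubated 18 h. Compounds are added with NKH477 agonist at 0.25 uM final for 3 h, then FRET substrate for 2 h.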

[17] = target: Beta-2 adrenergic receptor (Homo sapiens) (UniProt P07550); assay: Adrenergic beta2 receptor (ADRB2) small molecule antagonists, cell-based qHTS assay (AID 1963592); also: series mostly up to about 92 µM; nearly all actives have a fitted effect of over 50% in size
How it was run: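 Assay format: CHO-ADRB2 cells, 18-20hr seeding at 37C/5% CO2, then compound plus 1nM isoproterenol agonist mix for 0.5hr RT. Homogeneous time-resolved fluorescence cAMP detection after 1hr, expressed as 665/615 nm ratio.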

[18] = G protein-coupled receptor (GPCR) small molecule agonists, calcium flux assay: HEK293 wild type cell line counter screen (AID 1920065)
How it was run: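 Seed cells, incubate 18 h (37 C, 5% CO2); add calcium dye, 1 h at 37 C; pin-transfer compounds, ATP control or DMSO; read fluorescence 480/540 nm each second for 3 min.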

[19] = target: Beta-2 adrenergic receptor (Homo sapiens) (UniProt P07550); assay: Adrenergic beta2 receptor (ADRB2) small molecule agonists, cell-based qHTS assay (AID 1963593);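 also: CHO cells stably overexpressing human ADRB2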
How it was run: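 CHO cells stably over-expressing ADRB2 were plated overnight at 37C, then dosed with compounds plus a stimulation mix containing 100uM IBMX and 25uM Ro-20-1724 for 0.5hr at room temperature. cAMP was measured by HTRF competition, 1hr.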

[20] = target: D(2) dopamine receptor (Homo sapiens) (UniProt P14416); assay: Dopamine D2 receptor (DRD2) small molecule agonists, cell-based qHTS assay (AID 1963594); also: nearly all actives have a fitted effect of over 35% in size
How it was run: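 cAMP accumulation in DRD2-HEK293 cells measured by HTRF after 1 h detection; compounds added 10 min before NKH477 (200nM […]) forskolin-analogue stimulation, 30 min at room temperature, with Ro20-1724 present at 0.1 mM final.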

Measured: Potency

Sequence of Beta-2 adrenergic receptor (Homo sapiens) (P07550 whole entry, looked up): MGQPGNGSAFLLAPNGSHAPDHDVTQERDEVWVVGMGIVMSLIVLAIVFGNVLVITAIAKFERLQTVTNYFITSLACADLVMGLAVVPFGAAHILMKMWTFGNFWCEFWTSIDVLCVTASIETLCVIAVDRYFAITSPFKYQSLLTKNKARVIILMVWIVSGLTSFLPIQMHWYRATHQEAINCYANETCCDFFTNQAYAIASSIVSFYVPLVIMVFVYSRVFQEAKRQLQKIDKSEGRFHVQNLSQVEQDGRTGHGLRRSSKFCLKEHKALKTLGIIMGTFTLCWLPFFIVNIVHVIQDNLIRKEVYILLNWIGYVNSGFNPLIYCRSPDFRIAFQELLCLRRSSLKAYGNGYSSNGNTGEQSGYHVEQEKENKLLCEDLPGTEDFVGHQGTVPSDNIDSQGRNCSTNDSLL
Sequence of D(2) dopamine receptor (Homo sapiens) (P14416 whole entry, looked up): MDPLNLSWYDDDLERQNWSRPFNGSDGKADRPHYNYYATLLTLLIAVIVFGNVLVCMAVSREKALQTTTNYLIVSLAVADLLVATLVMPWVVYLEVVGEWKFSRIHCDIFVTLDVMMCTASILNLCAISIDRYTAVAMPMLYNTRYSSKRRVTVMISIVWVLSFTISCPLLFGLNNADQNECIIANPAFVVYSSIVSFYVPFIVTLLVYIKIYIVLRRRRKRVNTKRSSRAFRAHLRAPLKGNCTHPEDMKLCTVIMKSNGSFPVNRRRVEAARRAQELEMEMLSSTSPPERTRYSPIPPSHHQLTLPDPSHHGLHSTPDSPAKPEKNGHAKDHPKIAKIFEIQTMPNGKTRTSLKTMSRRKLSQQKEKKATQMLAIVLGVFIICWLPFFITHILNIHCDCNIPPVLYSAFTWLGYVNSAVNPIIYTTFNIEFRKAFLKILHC
Sequence of KiSS-1 receptor (Homo sapiens) (Q969F8 whole entry, looked up): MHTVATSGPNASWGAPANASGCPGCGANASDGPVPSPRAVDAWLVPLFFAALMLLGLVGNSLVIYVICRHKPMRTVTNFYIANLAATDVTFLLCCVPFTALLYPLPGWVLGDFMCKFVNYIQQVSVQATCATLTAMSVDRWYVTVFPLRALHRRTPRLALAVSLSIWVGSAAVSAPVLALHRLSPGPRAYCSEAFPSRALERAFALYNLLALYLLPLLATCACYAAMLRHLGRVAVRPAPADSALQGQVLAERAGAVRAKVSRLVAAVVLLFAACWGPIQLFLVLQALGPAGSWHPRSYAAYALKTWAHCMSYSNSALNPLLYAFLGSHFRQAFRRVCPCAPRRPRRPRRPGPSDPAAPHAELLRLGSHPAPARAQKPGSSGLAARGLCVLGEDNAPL
Sequence of 5-hydroxytryptamine receptor 2A (Homo sapiens) (P28223 whole entry, looked up): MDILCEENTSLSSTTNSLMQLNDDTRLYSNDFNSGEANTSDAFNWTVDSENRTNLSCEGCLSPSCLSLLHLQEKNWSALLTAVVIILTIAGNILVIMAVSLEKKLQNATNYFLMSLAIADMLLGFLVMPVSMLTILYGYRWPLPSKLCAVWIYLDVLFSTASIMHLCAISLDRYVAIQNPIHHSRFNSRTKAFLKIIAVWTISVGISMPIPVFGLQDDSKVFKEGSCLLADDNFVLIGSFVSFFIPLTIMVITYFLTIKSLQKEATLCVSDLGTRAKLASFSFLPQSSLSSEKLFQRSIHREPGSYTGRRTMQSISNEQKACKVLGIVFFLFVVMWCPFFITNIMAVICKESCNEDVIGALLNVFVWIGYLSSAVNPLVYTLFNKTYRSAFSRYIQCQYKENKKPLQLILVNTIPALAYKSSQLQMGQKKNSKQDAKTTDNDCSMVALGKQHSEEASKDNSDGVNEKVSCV
Sequence of Muscarinic acetylcholine receptor M1 (Homo sapiens) (P11229 whole entry, looked up): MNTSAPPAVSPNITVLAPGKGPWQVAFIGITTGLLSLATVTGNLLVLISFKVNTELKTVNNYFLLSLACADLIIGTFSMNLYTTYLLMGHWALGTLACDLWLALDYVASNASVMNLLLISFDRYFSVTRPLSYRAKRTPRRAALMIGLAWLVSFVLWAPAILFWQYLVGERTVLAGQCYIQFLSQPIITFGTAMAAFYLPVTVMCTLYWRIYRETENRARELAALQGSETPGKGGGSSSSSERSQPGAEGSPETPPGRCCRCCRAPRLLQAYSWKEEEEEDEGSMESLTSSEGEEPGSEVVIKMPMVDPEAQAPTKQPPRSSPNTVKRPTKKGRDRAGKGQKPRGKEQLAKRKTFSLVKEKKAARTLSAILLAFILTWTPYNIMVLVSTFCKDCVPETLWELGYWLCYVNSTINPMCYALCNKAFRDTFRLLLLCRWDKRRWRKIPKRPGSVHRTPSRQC
Sequence of Gonadotropin-releasing hormone receptor (Homo sapiens) (P30968 whole entry, looked up): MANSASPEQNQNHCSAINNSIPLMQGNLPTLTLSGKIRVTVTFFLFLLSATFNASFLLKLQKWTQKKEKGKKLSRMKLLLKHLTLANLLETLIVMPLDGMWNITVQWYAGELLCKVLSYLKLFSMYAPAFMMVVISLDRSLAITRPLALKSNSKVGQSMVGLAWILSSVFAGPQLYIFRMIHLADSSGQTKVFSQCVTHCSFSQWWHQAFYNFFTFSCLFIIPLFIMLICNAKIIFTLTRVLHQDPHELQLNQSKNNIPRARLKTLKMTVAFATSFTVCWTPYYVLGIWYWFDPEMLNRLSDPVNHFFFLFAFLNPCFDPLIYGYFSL

N#Cc1cc(I)c(O)c(I)c1
active: [7] 45.8 µM
not listed: [13] | [14] | [15] | [16] | [17] | [18] | [19] | [20]
inactive: all other assays above

BrCBr
not listed: [18] | [19] | [20]
inactive: all other assays above

CC(=O)NC1CCSC1=O (stereo not drawn)
not listed: [5] | [6] | [8] | [13] | [20]
inactive: all other assays above

Cc1cc(OC(=O)N(C)C)nn1C(=O)N(C)C
not listed: [5] | [6] | [13] | [19]
inactive: all other assays above

Oc1c(Br)c(Br)c(Br)c(Br)c1Br
active: [1] 30.8 µM | [13] 23.1 µM | [10] 30 µM
inactive: [2] | [3] | [4] | [5] | [6] | [11] | [17] | [20] | [12]

CC(N)=S
not listed: [6] | [8] | [9] | [10] | [11] | [16] | [18] | [19]
inactive: all other assays above

CCN(CC)CCOC(=O)C(C)(c1ccccc1)c1ccccc1
active: [10] 0.013 µM
not listed: [8] | [18] | [19]
inactive: all other assays above

CCN(CC)C(C)C(=O)c1ccccc1 (stereo not drawn)
not listed: [5] | [6] | [8] | [13] | [19] | [20]
inactive: all other assays above

CC(Cc1ccc(O)cc1)NCC(O)c1cc(O)cc(O)c1 (stereo not drawn)
active: [3] 0.0338 µM | [12] 5.96 µM
inactive: [1] | [2] | [4] | [18] | [10] | [11] | [16]

CC[C@H]1C[C@H]2[C@@H]3CCC4=CC(=O)CC[C@@H]4[C@H]3CC[C@]2(C)[C@H]1O
active: [2] 11.9 µM
not listed: [8] | [9] | [13] | [15] | [16] | [18]
inactive: all other assays above

COc1nn(CSP(=S)(OC)OC)c(=O)s1
inactive: [1] | [3] | [4] | [18] | [8] | [9] | [11] | [17]
active: [2] 68.6 µM

Nc1cc(Cl)ccc1O
active: [2] 52.7 µM
not listed: [6] | [15] | [18] | [19]
inactive: all other assays above

O=P(O)(O)c1ccccc1
not listed: [5] | [6] | [13] | [16]
inactive: all other assays above

O=[N+]([O-])c1cc([N+](=O)[O-])c2ccccc2c1
active: [2] 17.2 µM
inactive: [1] | [3] | [4] | [5] | [6] | [9] | [17] | [20]

OCCBr
not listed: [5] | [6] | [13] | [14] | [17] | [19]
inactive: all other assays above

CCCCCCCCCCCCN(C)C
not listed: [16] | [18]
inactive: all other assays above

CN(C)CCc1c[nH]c2cccc(O)c12
inactive: [1] | [3] | [4] | [5] | [6] | [7] | [11] | [15] | [16]
active: [2] 67.9 µM

CC1(C)[C@H](C=C(Cl)Cl)[C@@H]1C(=O)O[C@@H](C#N)c1cccc(Oc2ccccc2)c1
not listed: [6] | [10] | [18]
inactive: all other assays above

O=S1(=O)OC(c2cc(Br)c(O)c(Br)c2)(c2cc(Br)c(O)c(Br)c2)c2ccccc21
active: [1] 14.1 µM | [13] 21 µM | [7] 18.7 µM | [14] 18.7 µM
not listed: [5] | [12] | [17] | [18] | [19] | [20]
inactive: all other assays above

C=CC(=O)NCNC(=O)C=C
active: [2] 61.1 µM
not listed: [5] | [6] | [7] | [12] | [13] | [14] | [16] | [19]
inactive: all other assays above
